# Results published in the supplement of paper PMC11732987, “Enantioselective OTUD7B fragment discovery through chemoproteomics screening and high-throughput optimisation” (Communications Chemistry, 2025).
# Unmarked numbers belong to inactive results.
# Experiments:
# Experiment in all cases: log2 ratio of Biotin-Ahx-Ub-VS probe labelling (fragment/DMSO); higher = less target engagement (more negative = stronger competition), active = hit call of the paper (q ≤ 0.05, log2 ratio ≤ -1)
# Details in all cases: compound concentration: 200 uM; treatment time: 3 h
# [1] = target: T1, USP42 (UniProt Q9H9J4)
# T1 sequence (whole entry): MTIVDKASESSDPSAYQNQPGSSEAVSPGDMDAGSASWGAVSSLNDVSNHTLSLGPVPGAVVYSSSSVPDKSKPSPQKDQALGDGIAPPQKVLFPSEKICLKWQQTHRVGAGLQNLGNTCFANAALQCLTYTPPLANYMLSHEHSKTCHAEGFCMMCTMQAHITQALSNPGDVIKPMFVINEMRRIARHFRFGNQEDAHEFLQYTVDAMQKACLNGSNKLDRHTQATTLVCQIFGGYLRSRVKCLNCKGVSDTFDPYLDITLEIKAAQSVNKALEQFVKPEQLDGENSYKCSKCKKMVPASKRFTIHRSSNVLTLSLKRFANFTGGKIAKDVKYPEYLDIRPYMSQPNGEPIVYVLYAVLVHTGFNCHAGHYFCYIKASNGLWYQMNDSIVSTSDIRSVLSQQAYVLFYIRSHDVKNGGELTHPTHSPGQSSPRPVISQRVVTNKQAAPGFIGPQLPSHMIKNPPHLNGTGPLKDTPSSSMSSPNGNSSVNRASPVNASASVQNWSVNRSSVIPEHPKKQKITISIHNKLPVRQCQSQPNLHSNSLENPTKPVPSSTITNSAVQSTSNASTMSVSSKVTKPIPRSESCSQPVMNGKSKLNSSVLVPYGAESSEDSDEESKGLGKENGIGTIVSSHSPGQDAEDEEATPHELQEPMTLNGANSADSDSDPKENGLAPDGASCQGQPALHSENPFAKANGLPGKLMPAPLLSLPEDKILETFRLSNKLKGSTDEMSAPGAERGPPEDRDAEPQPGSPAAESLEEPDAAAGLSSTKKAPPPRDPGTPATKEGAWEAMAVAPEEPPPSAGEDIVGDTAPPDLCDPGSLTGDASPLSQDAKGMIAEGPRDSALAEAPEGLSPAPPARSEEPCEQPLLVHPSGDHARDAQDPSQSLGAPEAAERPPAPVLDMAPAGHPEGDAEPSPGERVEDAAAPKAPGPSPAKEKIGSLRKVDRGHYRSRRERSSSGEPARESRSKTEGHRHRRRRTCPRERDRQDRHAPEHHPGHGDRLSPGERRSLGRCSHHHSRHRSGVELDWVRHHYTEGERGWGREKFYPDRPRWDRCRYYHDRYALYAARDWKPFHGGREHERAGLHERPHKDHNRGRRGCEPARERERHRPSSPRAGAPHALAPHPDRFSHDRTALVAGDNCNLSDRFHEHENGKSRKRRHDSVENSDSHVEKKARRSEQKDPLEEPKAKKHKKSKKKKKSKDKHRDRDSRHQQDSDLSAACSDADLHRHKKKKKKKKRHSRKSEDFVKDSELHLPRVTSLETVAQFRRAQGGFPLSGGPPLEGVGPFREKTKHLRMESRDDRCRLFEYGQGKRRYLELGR
# Procedure, shortened: (§1)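 Labelling with Biotin-Ahx-Ub-VS (0.5 µM final, 1 h) followed a 3 h triplicate treatment of HEK293T lysate (495 µg per sample, Tris/CHAPS/IGEPAL buffer with protease inhibitors) with fragment at 200 µM or vehicle. Labelled DUBs were NeutrAvidin-enriched, digested with LysC and trypsin, and run by diaPASEF LC-MS/MS. The values, average log2 fragment/vehicle ratios by unpaired t-test, come from global-median-normalised Spectronaut label-free quantities. Proteins with ≥2 unique peptides were used.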
# [2] = target: USP46 (UniProt P62068)
# Sequence of USP46 (P62068 whole entry): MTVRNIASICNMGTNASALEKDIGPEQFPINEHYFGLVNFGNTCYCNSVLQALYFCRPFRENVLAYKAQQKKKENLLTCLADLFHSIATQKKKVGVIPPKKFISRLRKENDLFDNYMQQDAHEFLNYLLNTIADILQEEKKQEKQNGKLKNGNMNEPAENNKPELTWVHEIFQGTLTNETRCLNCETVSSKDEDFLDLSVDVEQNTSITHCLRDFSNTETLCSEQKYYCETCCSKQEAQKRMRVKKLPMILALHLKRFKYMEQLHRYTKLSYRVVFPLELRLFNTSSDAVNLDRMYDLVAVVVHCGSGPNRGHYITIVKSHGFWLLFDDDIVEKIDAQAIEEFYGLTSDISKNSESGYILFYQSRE
# Procedure, shortened: as §1
# [3] = target: T2, USP47 (UniProt Q96K76)
# T2 sequence (whole entry): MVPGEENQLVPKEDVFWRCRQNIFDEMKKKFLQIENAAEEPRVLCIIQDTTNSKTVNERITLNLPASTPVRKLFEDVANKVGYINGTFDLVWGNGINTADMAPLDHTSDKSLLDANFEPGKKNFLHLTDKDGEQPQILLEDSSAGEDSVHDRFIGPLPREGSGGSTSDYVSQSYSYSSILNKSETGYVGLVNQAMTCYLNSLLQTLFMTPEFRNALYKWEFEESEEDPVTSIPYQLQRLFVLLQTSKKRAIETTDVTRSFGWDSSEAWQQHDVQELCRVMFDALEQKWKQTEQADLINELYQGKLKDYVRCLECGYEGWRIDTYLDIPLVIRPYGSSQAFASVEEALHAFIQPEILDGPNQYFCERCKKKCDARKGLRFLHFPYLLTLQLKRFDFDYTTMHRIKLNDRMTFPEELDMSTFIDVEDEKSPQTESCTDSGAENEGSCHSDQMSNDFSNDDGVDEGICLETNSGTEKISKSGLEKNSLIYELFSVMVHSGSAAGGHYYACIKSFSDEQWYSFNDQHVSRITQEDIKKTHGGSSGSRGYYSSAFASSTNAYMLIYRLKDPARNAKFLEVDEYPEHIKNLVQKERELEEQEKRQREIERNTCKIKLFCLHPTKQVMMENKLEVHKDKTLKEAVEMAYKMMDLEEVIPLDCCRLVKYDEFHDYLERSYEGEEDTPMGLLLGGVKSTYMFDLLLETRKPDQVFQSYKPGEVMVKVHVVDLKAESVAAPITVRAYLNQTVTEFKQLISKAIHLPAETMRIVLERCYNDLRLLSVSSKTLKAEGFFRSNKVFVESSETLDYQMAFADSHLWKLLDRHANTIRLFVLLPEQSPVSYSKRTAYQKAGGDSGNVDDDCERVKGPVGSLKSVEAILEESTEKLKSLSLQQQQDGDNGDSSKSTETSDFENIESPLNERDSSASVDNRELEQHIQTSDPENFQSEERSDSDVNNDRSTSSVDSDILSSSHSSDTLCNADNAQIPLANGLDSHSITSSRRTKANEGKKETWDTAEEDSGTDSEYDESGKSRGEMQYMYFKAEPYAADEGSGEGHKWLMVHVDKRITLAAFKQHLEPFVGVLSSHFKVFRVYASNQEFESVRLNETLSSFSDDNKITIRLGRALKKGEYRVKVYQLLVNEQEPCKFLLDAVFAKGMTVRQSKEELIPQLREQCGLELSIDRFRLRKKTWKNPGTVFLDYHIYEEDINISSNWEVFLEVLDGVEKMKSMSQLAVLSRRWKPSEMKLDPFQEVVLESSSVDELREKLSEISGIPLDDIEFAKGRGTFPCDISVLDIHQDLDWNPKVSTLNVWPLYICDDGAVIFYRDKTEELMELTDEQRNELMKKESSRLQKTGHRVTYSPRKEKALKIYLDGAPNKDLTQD
# Procedure, shortened: as §1
# [4] = target: T3, USP48 (UniProt Q86UV5)
# T3 sequence (whole entry): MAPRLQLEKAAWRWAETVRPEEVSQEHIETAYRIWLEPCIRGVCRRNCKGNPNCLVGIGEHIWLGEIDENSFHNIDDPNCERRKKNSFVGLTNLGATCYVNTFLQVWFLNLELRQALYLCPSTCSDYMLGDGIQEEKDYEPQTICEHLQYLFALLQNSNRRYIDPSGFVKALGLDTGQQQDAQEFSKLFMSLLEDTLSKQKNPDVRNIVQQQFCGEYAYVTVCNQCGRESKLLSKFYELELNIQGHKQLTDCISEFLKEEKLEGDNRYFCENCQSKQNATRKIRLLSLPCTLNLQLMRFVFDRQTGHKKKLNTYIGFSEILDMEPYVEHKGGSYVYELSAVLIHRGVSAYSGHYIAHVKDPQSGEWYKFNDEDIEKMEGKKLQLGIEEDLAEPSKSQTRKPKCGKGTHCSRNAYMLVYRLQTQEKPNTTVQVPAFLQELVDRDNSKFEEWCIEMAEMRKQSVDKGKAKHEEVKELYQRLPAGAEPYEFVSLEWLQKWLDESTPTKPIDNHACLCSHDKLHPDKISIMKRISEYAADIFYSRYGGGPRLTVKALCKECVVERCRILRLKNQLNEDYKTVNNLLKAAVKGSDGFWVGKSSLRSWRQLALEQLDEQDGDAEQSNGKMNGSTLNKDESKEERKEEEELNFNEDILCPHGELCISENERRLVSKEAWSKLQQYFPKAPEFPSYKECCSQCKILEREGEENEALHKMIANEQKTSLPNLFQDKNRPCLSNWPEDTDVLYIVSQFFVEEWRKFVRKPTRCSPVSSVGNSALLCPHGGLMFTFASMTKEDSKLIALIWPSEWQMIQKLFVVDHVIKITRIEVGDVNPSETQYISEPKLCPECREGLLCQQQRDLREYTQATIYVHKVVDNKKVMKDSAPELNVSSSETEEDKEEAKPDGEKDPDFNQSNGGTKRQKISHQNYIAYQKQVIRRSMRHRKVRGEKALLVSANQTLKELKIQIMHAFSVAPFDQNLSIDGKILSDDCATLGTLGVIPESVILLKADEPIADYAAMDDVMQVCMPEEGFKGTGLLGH
# Procedure, shortened: as §1
# [5] = target: T4, USP5 (UniProt P45974)
# T4 sequence (whole entry): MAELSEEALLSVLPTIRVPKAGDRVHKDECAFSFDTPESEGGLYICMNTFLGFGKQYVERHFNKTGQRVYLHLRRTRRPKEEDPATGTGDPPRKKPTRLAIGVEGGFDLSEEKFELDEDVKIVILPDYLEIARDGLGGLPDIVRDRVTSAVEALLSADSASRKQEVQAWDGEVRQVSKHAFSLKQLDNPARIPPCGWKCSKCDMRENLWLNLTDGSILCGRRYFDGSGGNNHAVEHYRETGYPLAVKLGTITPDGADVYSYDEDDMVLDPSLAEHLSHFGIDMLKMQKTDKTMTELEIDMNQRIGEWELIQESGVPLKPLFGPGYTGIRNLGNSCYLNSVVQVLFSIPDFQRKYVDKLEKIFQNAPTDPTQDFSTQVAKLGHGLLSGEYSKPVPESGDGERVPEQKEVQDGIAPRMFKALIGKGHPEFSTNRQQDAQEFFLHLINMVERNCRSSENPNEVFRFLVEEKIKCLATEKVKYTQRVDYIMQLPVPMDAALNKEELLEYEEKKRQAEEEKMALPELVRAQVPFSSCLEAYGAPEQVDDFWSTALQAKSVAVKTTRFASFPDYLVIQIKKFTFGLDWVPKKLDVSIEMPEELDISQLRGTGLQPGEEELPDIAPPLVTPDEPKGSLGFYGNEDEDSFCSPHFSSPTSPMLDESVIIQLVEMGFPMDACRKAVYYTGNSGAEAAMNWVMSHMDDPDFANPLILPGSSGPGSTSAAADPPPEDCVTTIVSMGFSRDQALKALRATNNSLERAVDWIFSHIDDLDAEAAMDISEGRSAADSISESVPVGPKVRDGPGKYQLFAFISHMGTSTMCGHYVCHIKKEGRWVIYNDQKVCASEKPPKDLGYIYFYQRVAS
# Procedure, shortened: as §1
# [6] = target: USP54 (UniProt Q70EL1)
# Sequence of USP54 (Q70EL1 whole entry): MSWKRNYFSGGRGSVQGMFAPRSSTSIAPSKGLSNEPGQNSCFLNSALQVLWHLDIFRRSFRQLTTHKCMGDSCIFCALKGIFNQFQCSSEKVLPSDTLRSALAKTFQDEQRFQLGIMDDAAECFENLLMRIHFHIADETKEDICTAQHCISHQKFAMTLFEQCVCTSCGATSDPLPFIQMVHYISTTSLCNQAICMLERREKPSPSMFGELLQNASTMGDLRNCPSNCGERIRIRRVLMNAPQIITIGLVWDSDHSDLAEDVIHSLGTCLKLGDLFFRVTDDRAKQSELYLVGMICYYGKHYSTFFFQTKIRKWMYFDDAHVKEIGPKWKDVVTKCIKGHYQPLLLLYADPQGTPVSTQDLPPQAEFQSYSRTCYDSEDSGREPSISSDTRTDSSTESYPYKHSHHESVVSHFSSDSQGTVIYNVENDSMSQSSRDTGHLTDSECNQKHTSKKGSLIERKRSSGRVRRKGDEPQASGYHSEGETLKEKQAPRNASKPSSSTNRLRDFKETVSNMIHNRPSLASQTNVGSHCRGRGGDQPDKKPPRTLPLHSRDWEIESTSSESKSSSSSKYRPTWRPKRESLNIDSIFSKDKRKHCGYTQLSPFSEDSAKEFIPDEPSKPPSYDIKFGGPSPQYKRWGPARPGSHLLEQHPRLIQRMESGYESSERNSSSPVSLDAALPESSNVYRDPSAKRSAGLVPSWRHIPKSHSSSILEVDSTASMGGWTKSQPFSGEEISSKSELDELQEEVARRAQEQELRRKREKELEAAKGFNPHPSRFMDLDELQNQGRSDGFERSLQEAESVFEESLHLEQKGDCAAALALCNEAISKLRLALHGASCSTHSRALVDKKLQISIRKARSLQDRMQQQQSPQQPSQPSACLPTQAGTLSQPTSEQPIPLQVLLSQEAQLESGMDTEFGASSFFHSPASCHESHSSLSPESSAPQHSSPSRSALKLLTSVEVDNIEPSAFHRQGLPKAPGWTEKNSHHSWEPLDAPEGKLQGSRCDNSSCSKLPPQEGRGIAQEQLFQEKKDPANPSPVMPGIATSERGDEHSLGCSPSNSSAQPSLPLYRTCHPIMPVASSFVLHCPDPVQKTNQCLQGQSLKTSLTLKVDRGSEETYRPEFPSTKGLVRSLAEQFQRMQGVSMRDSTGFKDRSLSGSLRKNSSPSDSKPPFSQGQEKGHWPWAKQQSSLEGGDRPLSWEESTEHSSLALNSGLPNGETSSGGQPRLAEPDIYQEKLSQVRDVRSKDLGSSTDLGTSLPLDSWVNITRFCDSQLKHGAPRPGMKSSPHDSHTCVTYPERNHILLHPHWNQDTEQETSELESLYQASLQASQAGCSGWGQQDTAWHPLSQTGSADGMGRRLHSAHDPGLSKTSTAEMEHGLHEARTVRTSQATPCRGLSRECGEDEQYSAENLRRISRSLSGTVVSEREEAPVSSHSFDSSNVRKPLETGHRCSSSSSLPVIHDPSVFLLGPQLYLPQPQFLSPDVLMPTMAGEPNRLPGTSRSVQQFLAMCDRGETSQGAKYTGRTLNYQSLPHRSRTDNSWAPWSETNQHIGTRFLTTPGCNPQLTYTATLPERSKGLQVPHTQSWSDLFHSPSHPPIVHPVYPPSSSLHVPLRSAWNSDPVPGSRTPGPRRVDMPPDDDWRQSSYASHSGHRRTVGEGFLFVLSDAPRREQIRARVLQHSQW
# Procedure, shortened: as §1
# [7] = target: USP7 (UniProt Q93009)
# Procedure, shortened: as §1
# [8] = target: T5, USP8 (UniProt P40818)
# T5 sequence (whole entry): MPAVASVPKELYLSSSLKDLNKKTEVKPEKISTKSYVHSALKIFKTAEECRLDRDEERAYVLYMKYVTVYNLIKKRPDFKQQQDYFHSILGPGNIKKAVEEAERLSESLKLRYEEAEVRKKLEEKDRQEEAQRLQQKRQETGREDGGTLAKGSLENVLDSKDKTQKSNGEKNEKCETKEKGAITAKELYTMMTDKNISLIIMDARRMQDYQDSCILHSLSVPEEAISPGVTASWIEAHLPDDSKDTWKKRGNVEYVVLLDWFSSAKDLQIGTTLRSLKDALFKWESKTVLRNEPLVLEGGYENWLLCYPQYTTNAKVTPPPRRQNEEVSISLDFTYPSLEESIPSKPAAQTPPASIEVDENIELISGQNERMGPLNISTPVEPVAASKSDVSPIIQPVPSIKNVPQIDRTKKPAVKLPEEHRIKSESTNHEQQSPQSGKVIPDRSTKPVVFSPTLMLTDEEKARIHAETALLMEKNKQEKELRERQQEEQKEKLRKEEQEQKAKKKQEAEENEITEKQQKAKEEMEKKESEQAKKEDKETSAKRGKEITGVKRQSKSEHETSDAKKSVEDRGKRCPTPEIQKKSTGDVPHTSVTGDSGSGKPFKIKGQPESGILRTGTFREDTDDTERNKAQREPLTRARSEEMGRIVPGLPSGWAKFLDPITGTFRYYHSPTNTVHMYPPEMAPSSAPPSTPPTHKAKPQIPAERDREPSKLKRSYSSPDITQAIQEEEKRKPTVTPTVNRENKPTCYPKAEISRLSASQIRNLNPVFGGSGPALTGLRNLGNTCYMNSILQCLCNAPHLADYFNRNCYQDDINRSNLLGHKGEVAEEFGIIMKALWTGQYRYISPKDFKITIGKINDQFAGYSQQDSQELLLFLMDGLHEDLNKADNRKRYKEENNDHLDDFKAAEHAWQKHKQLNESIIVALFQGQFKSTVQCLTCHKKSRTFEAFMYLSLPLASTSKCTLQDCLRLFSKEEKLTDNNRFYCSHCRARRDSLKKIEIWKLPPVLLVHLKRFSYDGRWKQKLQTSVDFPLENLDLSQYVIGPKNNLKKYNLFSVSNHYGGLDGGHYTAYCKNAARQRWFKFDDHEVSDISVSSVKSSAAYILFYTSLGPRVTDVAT
# Procedure, shortened: as §1
# [9] = target: USP9X (UniProt Q93008)
# Sequence of USP9X (Q93008 whole entry): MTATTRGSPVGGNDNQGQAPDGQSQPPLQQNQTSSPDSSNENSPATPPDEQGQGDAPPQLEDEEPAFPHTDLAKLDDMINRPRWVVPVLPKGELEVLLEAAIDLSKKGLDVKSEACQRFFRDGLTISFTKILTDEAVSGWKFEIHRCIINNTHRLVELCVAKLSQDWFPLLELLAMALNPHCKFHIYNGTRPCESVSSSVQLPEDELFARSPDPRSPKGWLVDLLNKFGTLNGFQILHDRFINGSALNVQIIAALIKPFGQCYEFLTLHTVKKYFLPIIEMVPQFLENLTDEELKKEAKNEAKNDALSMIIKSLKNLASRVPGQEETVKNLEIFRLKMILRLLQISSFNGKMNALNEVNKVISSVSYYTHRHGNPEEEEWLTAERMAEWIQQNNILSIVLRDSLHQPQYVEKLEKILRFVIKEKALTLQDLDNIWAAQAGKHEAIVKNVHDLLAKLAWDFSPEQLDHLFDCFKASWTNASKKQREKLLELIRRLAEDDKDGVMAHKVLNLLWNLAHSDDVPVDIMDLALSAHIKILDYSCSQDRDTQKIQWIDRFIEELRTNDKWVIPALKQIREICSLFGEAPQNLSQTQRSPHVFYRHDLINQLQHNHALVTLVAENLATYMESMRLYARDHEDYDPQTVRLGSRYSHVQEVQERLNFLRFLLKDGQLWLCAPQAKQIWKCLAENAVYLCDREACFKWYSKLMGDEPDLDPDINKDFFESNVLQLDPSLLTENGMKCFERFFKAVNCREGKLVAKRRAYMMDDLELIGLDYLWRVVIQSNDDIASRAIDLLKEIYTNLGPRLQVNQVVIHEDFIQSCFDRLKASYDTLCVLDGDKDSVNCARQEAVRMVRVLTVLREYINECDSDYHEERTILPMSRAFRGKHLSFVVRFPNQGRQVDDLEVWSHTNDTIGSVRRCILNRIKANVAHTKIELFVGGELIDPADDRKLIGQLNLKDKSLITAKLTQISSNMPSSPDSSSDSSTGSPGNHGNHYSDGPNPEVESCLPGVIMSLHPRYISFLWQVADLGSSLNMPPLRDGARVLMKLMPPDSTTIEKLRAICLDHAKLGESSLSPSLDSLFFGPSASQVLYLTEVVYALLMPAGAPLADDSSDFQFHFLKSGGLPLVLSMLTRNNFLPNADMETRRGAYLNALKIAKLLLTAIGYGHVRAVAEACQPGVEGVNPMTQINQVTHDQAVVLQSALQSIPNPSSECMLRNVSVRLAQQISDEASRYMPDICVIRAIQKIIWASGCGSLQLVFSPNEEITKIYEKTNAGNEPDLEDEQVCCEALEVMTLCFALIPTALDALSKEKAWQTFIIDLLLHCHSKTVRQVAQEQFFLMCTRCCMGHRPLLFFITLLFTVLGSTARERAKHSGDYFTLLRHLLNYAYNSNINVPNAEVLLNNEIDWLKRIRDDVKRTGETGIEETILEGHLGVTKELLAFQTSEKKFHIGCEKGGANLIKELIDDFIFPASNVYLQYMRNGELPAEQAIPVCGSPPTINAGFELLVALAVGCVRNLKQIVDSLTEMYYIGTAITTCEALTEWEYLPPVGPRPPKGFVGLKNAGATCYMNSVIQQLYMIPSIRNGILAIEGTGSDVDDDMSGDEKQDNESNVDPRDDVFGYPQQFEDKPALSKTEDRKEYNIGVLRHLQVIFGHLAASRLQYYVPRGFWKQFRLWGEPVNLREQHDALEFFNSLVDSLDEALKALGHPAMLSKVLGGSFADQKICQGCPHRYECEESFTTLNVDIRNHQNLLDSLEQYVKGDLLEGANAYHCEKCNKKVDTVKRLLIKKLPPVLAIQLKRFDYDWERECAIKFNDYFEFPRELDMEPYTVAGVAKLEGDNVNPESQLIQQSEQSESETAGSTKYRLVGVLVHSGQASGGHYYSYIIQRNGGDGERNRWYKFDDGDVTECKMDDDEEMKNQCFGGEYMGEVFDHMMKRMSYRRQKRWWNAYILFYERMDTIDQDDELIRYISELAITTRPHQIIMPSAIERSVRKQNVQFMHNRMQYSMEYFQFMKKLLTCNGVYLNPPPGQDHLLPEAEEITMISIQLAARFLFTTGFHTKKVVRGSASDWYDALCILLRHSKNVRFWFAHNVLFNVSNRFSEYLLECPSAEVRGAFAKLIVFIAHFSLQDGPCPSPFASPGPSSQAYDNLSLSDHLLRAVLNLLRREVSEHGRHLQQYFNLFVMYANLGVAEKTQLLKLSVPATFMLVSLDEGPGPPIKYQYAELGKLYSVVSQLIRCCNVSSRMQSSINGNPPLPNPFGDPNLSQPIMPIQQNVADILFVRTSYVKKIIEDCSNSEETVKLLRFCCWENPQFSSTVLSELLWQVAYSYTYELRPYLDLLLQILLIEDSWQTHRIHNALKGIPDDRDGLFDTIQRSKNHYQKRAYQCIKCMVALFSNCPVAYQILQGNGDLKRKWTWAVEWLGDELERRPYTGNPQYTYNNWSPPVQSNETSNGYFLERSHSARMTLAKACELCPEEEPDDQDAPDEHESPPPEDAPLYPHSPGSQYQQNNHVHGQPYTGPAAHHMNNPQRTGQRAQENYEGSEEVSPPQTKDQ
# Procedure, shortened: as §1
# [10] = target: UniProt O00487
# Sequence of UniProt O00487 (O00487 whole entry): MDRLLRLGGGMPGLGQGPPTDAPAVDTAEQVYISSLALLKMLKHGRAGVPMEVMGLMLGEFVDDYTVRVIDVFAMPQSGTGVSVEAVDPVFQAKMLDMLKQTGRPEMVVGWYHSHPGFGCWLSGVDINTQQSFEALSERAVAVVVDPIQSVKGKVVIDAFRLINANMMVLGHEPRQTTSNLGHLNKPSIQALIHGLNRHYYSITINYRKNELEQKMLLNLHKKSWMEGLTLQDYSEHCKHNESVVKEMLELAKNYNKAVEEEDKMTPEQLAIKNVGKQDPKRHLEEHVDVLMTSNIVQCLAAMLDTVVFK
# Procedure, shortened: as §1
smiles,measurement,setting,value
Cl.Cn1ncc2c1CCCC2NC(=O)CCl (stereo not given),log2 ratio of Biotin-Ahx-Ub-VS probe labelling,[1],0.564
same,log2 ratio of Biotin-Ahx-Ub-VS probe labelling,[2],-0.0969
same,log2 ratio of Biotin-Ahx-Ub-VS probe labelling,[3],-1.12 (active)
same,log2 ratio of Biotin-Ahx-Ub-VS probe labelling,[4],-0.07
same,log2 ratio of Biotin-Ahx-Ub-VS probe labelling,[5],-0.277
same,log2 ratio of Biotin-Ahx-Ub-VS probe labelling,[6],0.656
same,log2 ratio of Biotin-Ahx-Ub-VS probe labelling,[7],-0.377
same,log2 ratio of Biotin-Ahx-Ub-VS probe labelling,[8],0.0774
same,log2 ratio of Biotin-Ahx-Ub-VS probe labelling,[9],-0.000676
same,log2 ratio of Biotin-Ahx-Ub-VS probe labelling,[10],-0.128
